SMILES strings stand for the structures. Results filed as inconclusive are left out. A number with no mark means an inactive call. Activity calls are given as the source filed them. Calls come from the whole dose curve; as a rule, active = well fitted inhibition curve with a large enough effect; inconclusive = small, poorly fitted or top-dose-only effect, or effect the other way, or another doubt; inactive = no such curve, though single readings can be large or run the other way.
Potency is the fitted concentration of half-maximal effect.

The nature of the assay: Confirmation Concentration-Response Assay for lipid storage modulators.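 For activity change, negative = inhibition: -100% = full block of lipid deposition by 20 µM Triacsin C.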 Note: nearly all actives have a fitted effect of over 80% in size. Particulars: Drosophila S3 cells, lipid droplet BODIPY/CellTracker ratio, 18-24 h; series mostly up to 46.1 µM; activity change, negative = inhibition: at the top concentration. Put shortly: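 Cells at 5,000/well received compound as a titration plus oleic acid (added as 400 uM solution) and were incubated 18–24 h at 24 °C. BODIPY 493/503 lipid signal and CellTracker Red cell count were read by 488-nm laser-scanning cytometry. Activity was normalised to 20 uM Triacsin C.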
On to `COc1ccc(/C=C/C(=O)NCCc2ccc(OC)c(OC)c2)cc1`, for which the Potency was 5.6 µM (active).

`c1ccc(-c2csc3ncnc(NCC4COc5ccccc5O4)c23)cc1` (stereo unspecified): the Potency is 1.99 µM (active).

With `N#Cc1ccsc1NC(=O)CN1CCN(S(=O)(=O)c2cc(Cl)ccc2Cl)CC1`, the Potency is 2.5 µM (active).

Consider `CCOc1ccc(CCNC(=O)COC(=O)CCc2cc(OC)c(OC)c(OC)c2)cc1OCC`, for which the “activity change, negative = inhibition” value was -28%.

As to `COc1ccc(-c2cnc(SCC(=O)Nc3nc(C(C)(C)C)cs3)n2Cc2ccco2)cc1`, the Potency is 0.705 µM (active).

On to `COc1ccc(/C=C\C(=O)NCc2ccc3[nH]c(C)cc3c2)cc1OC`, for which the Potency is 4.45 µM (active).

For `COc1ccc(CCNC(=O)c2cc3sc(Cl)cc3n2C)cc1OC`, the “activity change, negative = inhibition” value was 0%.

As for `CC(=O)N1CCN(C(=O)C2(NC(=O)Nc3ccc(C)cc3)CCCCC2)CC1`, the “activity change, negative = inhibition” value was 9.61%.

As for `COc1cccc(/C=C/C(=O)NCCc2ccc(OC)c(OC)c2)c1`, the Potency was 1.77 µM (active).

Turning to `CCCCNc1cc(C)nc(NCc2ccccc2)n1`, the Potency is 7.91 µM (active).

Turning to `COc1nc(Nc2nc3ccccc3c(=O)[nH]2)nc2ccc(C)cc12`, the Potency was 2.17 µM (active).

With `COc1ccc(CC(=O)NCCc2ccc(OC)c(OC)c2)cc1`, the “activity change, negative = inhibition” value was 12.7%.

For `COC(c1ccccc1)c1nnc(CCC(=O)NC2C3CC4CC(C3)CC2C4)o1` (stereo unspecified), the Potency was 5.6 µM (active).

On to `CCC1CCCCN1C(=O)c1cc(COc2ccc3ncccc3c2)on1` (stereo unspecified), for which the Potency is 4.34 µM (active).

For `Cc1cc(C(=O)O[C@H]2[C@H](C)NS(=O)(=O)[C@H]3C[C@@H]4C=C[C@]23O4)cc([N+](=O)[O-])c1`, the “activity change, negative = inhibition” value was 15%.

For the compound `CCC(C)N1C(=O)c2ccccc2C1C(=O)NC1CCCCCC1` (stereo unspecified), the Potency was 1.99 µM (active).
